MITF inh – inhibitors of human MITF; AID 1259374; actives 0.91% (n = 650,000); O75030; AlphaScreen MITF homodimerization, bead proximity signal; inhibition, % at 2.6 µM; in the data active = inhibition above about 50%;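 note: 0% = vehicle wells with protein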
Target sequence (O75030 whole entry, looked up): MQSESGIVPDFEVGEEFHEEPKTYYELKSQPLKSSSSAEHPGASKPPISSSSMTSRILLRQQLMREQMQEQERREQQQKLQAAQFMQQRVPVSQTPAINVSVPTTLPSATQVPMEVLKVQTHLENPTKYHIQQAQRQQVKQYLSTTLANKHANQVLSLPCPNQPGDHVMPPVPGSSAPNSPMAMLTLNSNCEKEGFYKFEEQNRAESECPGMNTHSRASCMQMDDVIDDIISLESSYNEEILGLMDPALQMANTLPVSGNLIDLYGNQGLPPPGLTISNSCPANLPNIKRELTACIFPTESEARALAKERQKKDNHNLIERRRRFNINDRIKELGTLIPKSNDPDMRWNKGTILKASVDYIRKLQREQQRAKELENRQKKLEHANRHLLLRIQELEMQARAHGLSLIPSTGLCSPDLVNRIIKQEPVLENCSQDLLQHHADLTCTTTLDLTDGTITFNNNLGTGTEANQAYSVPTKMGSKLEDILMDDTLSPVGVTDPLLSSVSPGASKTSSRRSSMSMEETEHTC
TEAD-YAP inh – TEAD-YAP interaction inhibition; inhibition, % at 9.12 µM; AID 1259422; HEK-TIYL cells, TEAD-Gal4/YAP UAS-luciferase luminescence; actives 1.4% (n = 640,000); in the data active = inhibition above about 32%;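 note: 0% = median of test compound wells and 100% = reference inhibitor wells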
FBW7 act – human FBW7 E3 ligase activation, primary screen; Q969H0; AlphaScreen FBW7–phospho-cyclin E peptide binding, activator screen; normalized activity (activation), % at 26.1 µM; actives 0.13% (n = 650,000); AID 1259310; in the data active = normalized activity above about 1.9%;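 note: purified mutant Fbw7 with reduced substrate affinity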
GPR151 activ – activators of human GPR151. actives 1% (n = 650,000). activation, % at 11.2 µM. PathHunter beta-arrestin GPR151 cells, luminescence. Q8TDV0; in the data active = activation above about 4.9%;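 note: 0% = median of compound wells and 100% = cells with positive control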
* = called active by the depositor. Most compounds without a hit are left out; they make up all but 3.5% or so of the library.

SMILES	MITF inh	TEAD-YAP inh	FBW7 act	GPR151 activ
CCOC(=O)CNS(=O)(=O)c1cc(-c2nnc(Nc3cccc(C(F)(F)F)c3)c3ccccc23)ccc1C	18	5	0	-2
O=C(CSc1nnc2scc(-c3ccc(Cl)cc3)n12)NCc1cccnc1	-10	4	0	0
COc1cccc(CNC(=O)Nc2nc3ccc(-c4cn[nH]c4)cc3s2)c1	4	96*	0	0
Brc1ccc(CSc2nn3cnnc3s2)cc1	-10	53*	0	0
CCCN1C(=O)C(C)(C)COc2cc(NS(=O)(=O)c3ccc(OC)cc3OC)ccc21	-8	-15	0	-2
COc1cc(/C=C/C(=O)C(C)(C)O)cc(OC)c1OC	-1	16	0	1
CCOc1ccc(OCC(=O)Nc2ccc(OC)cc2[N+](=O)[O-])cc1	13	11	0	-1
CCN1/C(=C/c2ccc3ccccc3[n+]2CC)Sc2ccc(Br)cc21	16	71*	-1	1
CC(C)N1C(=O)C(=Nc2ccc(S(=O)(=O)N3CCOCC3)cc2)c2ccccc21	-11	0	0	2
CCc1ccc(C2NCCc3cc4c(cc32)OCCO4)cc1 (stereo not given)	5	3	0	4
Cc1ccnc(NC(=S)Nc2cccc([N+](=O)[O-])c2)c1	-5	-33	0	1
Cc1ccc(S(=O)(=O)N2c3ccccc3CC2C)cc1 (stereo not given)	-10	4	0	-1
COC(=O)c1ccc(C)c(NS(=O)(=O)c2ccc(C)c([N+](=O)[O-])c2)c1	10	11	0	0
CCOc1cccc2sc(N(CCCN(C)C)C(=O)CN3C(=O)CCC3=O)nc12	-1	2	0	-1
CN1CCN(CC(=O)NCc2ccc(F)cc2)CC1	21	-5	0	1
Cc1ccc(N/C(=N/S(=O)(=O)c2ccccc2)c2ccccc2)cc1	9	44*	0	1
CN1NC2(CCCC2)NC1=S	-7	-5	0	1
C/C(=N\NC(=O)c1cc(-c2ccc(Br)cc2)n[nH]1)c1ccco1	9	3	0	0
COc1cc(Nc2nc(N3CCN(c4ccccn4)CC3)nc3c2ncn3CCN2CCCC2=O)cc(OC)c1OC	4	33*	0	0
COc1cccc(-n2c(SCC(=O)N3CCc4ccccc43)nnc2-c2cccnc2)c1	0	2	0	0
Cc1ccnc(NC(=O)COc2ccc(Cl)c(C)c2)c1	5	-31	0	-1
CC1CCCCN1c1ncnc(N)c1[N+](=O)[O-] (stereo not given)	-3	42*	0	-1
CCOc1cc(/C=C2\C(=O)N(c3cccc(C(=O)O)c3)N=C2C)cc(Cl)c1OC	61*	-2	-1	-1
Cc1cccc(C)c1NC(=O)C1c2cccc[n+]2CC(=O)N1CCO (stereo not given)	-11	-1	0	1
CC(=O)N/C(=C/c1ccccc1)C(=O)O	-5	5	0	-1
SMILES	MITF inh	TEAD-YAP inh	FBW7 act	GPR151 activ
COc1ccccc1CC(=O)Nc1cnc2cnc(-c3ccc(F)c(Cl)c3)cn12	6	-5	1.9*	0
O=C(/C=C/Nc1cccc2cccnc12)c1ccccc1	16	-51	0	-1
CC1(c2ccccc2)CC(C)(C)N2C(=O)/C(=C3\SC(=O)NC3=O)c3cccc1c32 (stereo not given)	3	50*	0	0
Cn1ncc(-c2ccnc(Nc3ccc(-n4cnc(N5CCOCC5)n4)cc3)c2)c1NC(=O)Cc1ccccc1	-2	42*	-1	1
O=C(Cn1c(-c2ccncc2)nc2ccccc21)Nc1ccccc1F	-7	-9	0	0
O=C(O)C1CSC(c2cc(Cl)cc(Cl)c2O)N1 (stereo not given)	-9	-2	0	-1
Cc1cc2nnc(SCC(=O)NCc3ccco3)n2c2ccccc12	-5	48*	0	-3
O=C(Nc1ccc2c(c1)OCCO2)c1ccccc1Br	-4	37*	0	-3
CC(=O)N(C1=C(N2CCOCC2)C(=O)c2ccccc2C1=O)c1ccc(F)c(F)c1	24	32*	0	1
CCNC(=O)COC(=O)c1cc(-c2ccco2)nc2ccccc12	48	3	0	0
CCOC(=O)c1oc2c(O)c(O)ccc2c(=O)c1-c1nncn1-c1ccccc1	82*	1	-1	0
c1ccc(C(CCn2ccnc2)Nc2nncc(-c3ccc4c(c3)OCO4)n2)cc1 (stereo not given)	6	45*	0	-1
COc1ccccc1CNc1cc(C)ccc1OC	62*	-2	0	0
Cc1cccc(-n2ncc3c(N(C)C4CCCCC4)ncnc32)c1	-17	97*	0	1

Screening data as filed in PubChem BioAssay.
